Reference: PubChem BioAssay (NCATS)
Inconclusive results are not listed. Activity calls are given as the source filed them. The call rests on the fitted dose curve; in most records, active means well fitted cell-killing curve with a large enough effect; inconclusive means small, poorly fitted or top-dose-only effect; inactive means flat fitted curve, though single readings scatter. Residues, ends and D or L forms follow the SMILES beside them. *: point of attachment. Cbz = O=C(OCc1ccccc1)*

experiment: qHTS of pediatric cancer cell lines to identify multiple opportunities for drug repurposing: Confirmatory screen for A673 cells (AID 1347110); settings: A673 Ewing sarcoma cell viability; series mostly up to 45.9 µM; activity change, negative = cytotoxicity: at the top concentration;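 further: cells exposed to compound for 48 h before the viability read; nearly all actives have a fitted effect of over 65% in size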
Excerpt: Drug repurposing or repositioning has been offered as a strategy for drug development in oncology programs. This approach has special potential for childhood cancers and other rare or orphan diseases, where the expected return on new drug development has been a disincentive to pharmaceuticals.
In this project we exploit the poly-pharmacology of drugs to discover new indications via phenotypic screening of a panel of 19 well-characterized cell lines derived from solid tumors seen in children and adolescents. The goal is to identify approved drugs with previously unrecognized anticancer properties that has the potential to reveal new mechanisms and biological processes involved in carcinogenesis or drug resistance. We employed a titration-based paradigm (quantitative high-throughput screening or qHTS), where all compounds were tested at multiple concentrations for their effect on cell viability. Concentration-response curves (CRCs) were derived directly from the primary screen, and both potency and efficacy values were used to identify compounds with robust bioactivity profiles. We screened the NIH Chemical Genomics Center (NCGC) Pharmaceutical Collection (NPC) and Mechanism Interrogation Plate (MIPE) small molecule collections of approved and investigational compounds against these cell lines; and measured metabolically active cells after 48 hours of compound treatment as a proxy for cell viability.
Assay Submitter: Nathalia J. Martinez, National Center for Advancing Translational Sciences, National Institutes of Health, Rockville, MD, USA; email: natalia.martinez@nih.gov.
[1] Shen, M et al. Quantitative high-throughput phenotypic screening of pediatric cancer cell lines identifies multiple opportunities for drug repurposing. Oncotarget 2017 Dec 19;9(4):4758-4772. PMID 29435139.
The cells were obtained from University of North Carolina (UNC), Pediatric Preclinical Testing Program (PPT), and Coriell Institute (CI).
qHTS cell viability assay:
Cells were assayed in growth media at a density of 500-1,000 cells/well. Five microliters of cells were dispensed into 1,536-well, white, solid-bottom, TC-treated plates (Greiner Bio One) using a multidrop dispenser and incubated at 37 degrees C, 5% CO2, under a humidified atmosphere for 5 hours. Twenty-three nanoliters of compounds and controls (neutral control DMSO or positive control bortezomib at final concentration of 2.3 uM) were subsequently transferred by Kalypsys pintool. For primary screens, the MIPE collection was tested at 11-point dilutions (final concentrations range from 0.78 nM to 46 µM) and the NPC collection at 8-point dilutions (final concentrations range from 0.59 nM to 46 µM). Compounds tested in follow-up screens were assayed at 11-point dilutions. Cells were incubated for 48 hours, followed by addition of 3 uL of CellTiter-Glo (Promega). After a 15min incubation at room temperature, samples were analyzed for luminescence intensity using a ViewLux High-throughput CCD imager equipped with clear filters.
Potency means the concentration at half of the fitted maximal effect.

Compound	Potency	activity change, negative = cytotoxicity
Cc1ccc([N+](=O)[O-])cc1S(=O)(=O)N(C)N=Cc1cnc2ccc(Br)cn12	293 nM (active)	–
O=C(O)c1ccc(Nc2ncc3c(n2)-c2ccc(Cl)cc2C(c2c(F)cccc2F)=NC3)cc1	10400 nM (active)	–
CNC(=O)c1ccc(Nc2cc(Nc3ccccc3S(=O)(=O)C(C)C)c3cc[nH]c3n2)nc1	1170 nM (active)	–
CN[C@@H]1C[C@H]2O[C@@](C)([C@H]1OC)n1c3ccccc3c3c4c(c5c6ccccc6n2c5c31)C(=O)N[C@H]4O	369 nM (active)	–
CCN(CC)Cc1ccc2cc(COC(=O)Nc3ccc(C(=O)NO)cc3)ccc2c1	–	22.3% (inactive)
COC(=O)C=CC(=O)OC	–	-14.7% (inactive)
CC(=O)NCC(=O)N1[C@H]2CC[C@H]1c1cc(Nc3ncc(C(F)(F)F)c(NC4CCC4)n3)ccc12	4140 nM (active)	–
COc1cccc2c1C(=O)c1c(O)c3c(c(O)c1C2=O)C[C@@](O)(C(=O)CO)C[C@H]3O[C@H]1C[C@H](N)[C@H](O)[C@H](C)O1	928 nM (active)	–
COC(=O)C1C2CC3c4[nH]c5cc(OC)ccc5c4CCN3CC2CC(OC(=O)c2cc(OC)c(OC)c(OC)c2)C1OC (stereo not given)	3290 nM (active)	–
CN(C)c1ccc(C(=O)NCCCCCCC(=O)NO)cc1	1850 nM (active)	–
O=C1c2c(O)cccc2[C@@H]([C@@H]2O[C@H](CO)[C@@H](O)[C@H](O)[C@H]2O)c2cc(CO)cc(O)c21	–	1.02% (inactive)
CC(C(C)N1CC(=O)NC(=O)C1)N1CC(=O)NC(=O)C1 (stereo not given)	–	-12% (inactive)
C[C@H](NCc1ccc2c(c1)nc(NC(=O)c1ccc(-c3cn[nH]c3)s1)n2CCc1ccccc1)C(C)(C)C	928 nM (active)	–
CC(C)C[C@@H](C=O)NC(=O)[C@H](CC(C)C)NC(=O)[C@H](CC(C)C)NC(=O)OCc1ccccc1 (Cbz-Leu-Leu-Leu-aldehyde)	1170 nM (active)	–
CC(=O)ON=C1C(c2c(O)[nH]c3cc(Br)ccc23)=Nc2ccccc21	7370 nM (active)	–
Cc1cnc(Nc2ccc(CN3CCOCC3)cc2)nc1Nc1cccc(S(=O)(=O)NC(C)(C)C)c1	13100 nM (active)	–
C=CC(=O)N1CCc2ccc(-n3c(=O)ccc4cnc5ccc(-c6cnn(C)c6)cc5c43)cc21	14700 nM (active)	–
CN(CC(=O)N(Cc1ccc(C2CCCCC2)cc1)c1ccc(C(=O)O)c(O)c1)S(=O)(=O)c1c(F)c(F)c(F)c(F)c1F	13100 nM (active)	–
O=C(NC1CC1)c1cccc(-c2ccc3c(NC(=O)C4CC4)n[nH]c3c2)c1	4140 nM (active)	–
COc1ccc(S(=O)(=O)Nc2cccnc2Nc2ccc(O)cc2)cc1	928 nM (active)	–

Compound	Potency	activity change, negative = cytotoxicity
Cn1cnc(=N)c2[nH]cnc21	–	0.359% (inactive)
COc1cc(C=CC(=O)CC(=O)C=Cc2ccc(O)c(OC)c2)ccc1O	10700 nM (active)	–
O=C1NCCc2[nH]c(-c3ccncc3)cc21	2080 nM (active)	–
O=C1NC(=O)C(=Cc2ccc3nccc(-c4ccncc4)c3c2)S1	4650 nM (active)	–
CC(=O)SCC(Cc1ccccc1)C(=O)NCC(=O)OCc1ccccc1 (stereo not given)	–	4.3% (inactive)
Cn1cc(CNCC2CCN(c3ncc(C(=O)NO)cn3)CC2)c2ccccc21	104 nM (active)	–
CCN(CC)CCNC(=O)c1c(C)[nH]c(C=C2C(=O)Nc3ccc(F)cc32)c1C	10700 nM (active)	–
C=CC(=O)Nc1cccc(Nc2nc(NC3CCC(N(C)C)CC3)nc3c2ncn3C(C)C)c1 (stereo not given)	737 nM (active)	–
CC(N[C@H]1CCCC[C@H]1NC(=O)c1ccc(Cl)cc1)c1cccc2ccccc12 (stereo not given in full)	16500 nM (active)	–
COc1ccc(C(C)=O)c(O)c1	–	12.9% (inactive)
C[C@@H](Oc1ccc2[nH]nc(C=Cc3cnn(CCO)c3)c2c1)c1c(Cl)cncc1Cl	1310 nM (active)	–
Nc1ncn([C@@H]2O[C@H](CO)[C@@H](O)[C@@H]2O)c(=O)n1	5850 nM (active)	–
COc1cc(OC)c(C=CS(=O)(=O)Cc2ccc(OC)c(NCC(=O)O)c2)c(OC)c1	369 nM (active)	–
COc1cccc2c1C(=O)c1c(O)c3c(c(O)c1C2=O)C[C@@](O)(C(=O)CO)C[C@@H]3O[C@H]1C[C@H](N)[C@@H](O)[C@H](C)O1	293 nM (active)	–
COc1ccc(C=Cc2cc(OC)c(OC)c(OC)c2)cc1NC(=O)[C@H](N)CO	104 nM (active)	–
C=C1C(=CC=C2CCC[C@]3(C)[C@@H]([C@H](C)CCCC(C)(C)O)CC[C@@H]23)C[C@@H](O)C[C@@H]1O	–	-5.72% (inactive)
C[C@H]1[C@@H](OC(=O)CCC(=O)O)O[C@@H]2O[C@@]3(C)CC[C@@H]4[C@H](C)CC[C@@H]1[C@@]24OO3	2330 nM (active)	–
NS(=O)(=O)OC[C@@H]1C[C@@H](n2ccc3c(N[C@H]4CCc5ccccc54)ncnc32)C[C@H]1O	14700 nM (active)	–
CCS(=O)(=O)Nc1ccc2[nH]c(O)c(C(=Nc3ccc(CN4CCCCC4)cc3)c3ccccc3)c2c1	928 nM (active)	–
Cc1[nH]c(C=C2C(=O)Nc3ccccc32)c(C)c1CCC(=O)O	–	11.2% (inactive)
